{
  "source": "PubChem BioAssay (NCATS)",
  "note": "Inconclusive results are not listed. Entries that show only a call come without a potency. Calls of active or inactive are those of the source. Calls come from the whole dose curve; as a rule, active = well fitted inhibition curve with a large enough effect; inconclusive = small, poorly fitted or top-dose-only effect; inactive = no such curve, though single readings can be large or run the other way. Potency is the fitted concentration of half-maximal effect.",
  "data": [
    {"assay": "NS1 protein of Zika virus - qHTS assay to identify small molecule inhibitors in human HEK 293 cells (AID 1347053); note: nearly all actives have a fitted effect of over 55% in size", "conditions": "HEK293 ZIKV MR766 infection, NS1 TR-FRET, 24 h; series mostly up to 46.1 µM", "from_the_text": "National Center for Advancing Translational Sciences [NCATS]\nJohns Hopkins University School of Medicine\nThe non-structural 1 (NS1) protein of zika virus is known to associate with the viral replication complex. This cell-based TR-FRET ZIKV NS-1 assay measures the increased NS-1 protein in human HEK 293 cells after a 24-hour Zika virus infection by a TR-FRET assay readout. A decrease in the Time-resolved fluorescence energy transfer (TR-FRET) signal in this assay by small molecule treatment indicates an inhibitory effect of the small molecule on the expression of Zika virus NS1 correlating with Zika virus replication.\nHEK 293 cells were cultured in EMEM (ATCC, Cat. # 30-2003) medium with 10% fetal bovine serum (GE healthcare Life Sciences, Cat. # SH30071.03), and 1% Pen/Strep (Gibco, Cat. # 15140-122). Cells were seeded in the assay plate and incubated at 37 C with 5% CO2 for 20 hours. Compounds were added to cells and incubated for one hour before addition of ZIKV MR766 strain solution to cells (MOI = 0.5). After an incubation at 37 C for 24 hours, the reagent mixture of TR-FRET ZIKV NS1 assay using two anti-ZIKV NS1 antibodies was added to assay plates. The TR-FRET signals in assay plates were measured using an Envision plate reader (PerkinElmer). Data were normalized by using the cell-containing wells without ZIKV as a negative control (0% NS-1) and wells containing ZIKV infected cells as a positive control (100% NS-1 level).", "values": [
      {"smiles": "Clc1cccc(-c2nnnn2Cc2cccnc2)c1Cl", "Potency": "inactive"},
      {"smiles": "CNC(=O)c1ccc(-c2cnc3ncc(Cc4ccc5ncccc5c4)n3n2)cc1F", "Potency": "inactive"},
      {"smiles": "CC1(C)CC(=O)c2c(C(F)(F)F)nn(-c3ccc(C(N)=O)c(NC4CCC(OC(=O)CN)CC4)c3)c2C1", "note": "(stereo not given)", "Potency": "inactive"},
      {"smiles": "CN1CC[C@@H](c2c(O)cc(O)c3c(=O)cc(-c4ccccc4Cl)oc23)[C@@H](O)C1", "Potency": "0.833 µM (active)"},
      {"smiles": "CC(=O)SC[C@@H](C)C(=O)N1CCC[C@H]1C(=O)N[C@@H](Cc1ccccc1)C(=O)O", "Potency": "inactive"},
      {"smiles": "Cc1c(C)n(Cc2ccc(-c3ccccc3C(=O)O)cc2)c2ccc(C(=O)N[C@@H](C)c3ccc([N+](=O)[O-])cc3)cc12", "Potency": "inactive"},
      {"smiles": "CC(NCc1ccc2c(c1)nc(NC(=O)c1ccc(-c3cn[nH]c3)s1)n2CC(C)(C)O)C(C)(C)C", "note": "(stereo not given)", "Potency": "4.69 µM (active)"},
      {"smiles": "CNC(=O)c1cc(Oc2ccc(NC(=O)Nc3cc(C(C)(C)C)nn3-c3ccc4ncccc4c3)c(F)c2)ccn1", "Potency": "inactive"},
      {"smiles": "O=C(O)c1ccc2cc(-c3ccc(O)c(C45CC6CC(CC(C6)C4)C5)c3)ccc2c1", "Potency": "0.59 µM (active)"},
      {"smiles": "O=C(O)CO.[NH2-].[NH2-].[Pt+2]", "Potency": "inactive"},
      {"smiles": "CCOc1cc2ncc(C#N)c(Nc3ccc(F)c(Cl)c3)c2cc1NC(=O)C=CCN(C)C", "Potency": "inactive"},
      {"smiles": "CS(=O)(=O)c1ccc(-c2cnc(N)c(C(=O)Nc3ccccc3)n2)cc1", "Potency": "inactive"},
      {"smiles": "Nc1ncnc2c1c(-c1cccc(OCc3ccccc3)c1)cn2C1CC(CN2CCCC2)C1", "note": "(stereo not given)", "Potency": "inactive"},
      {"smiles": "Cc1cn2cc(C(=O)N(C)CCO)cc(N[C@@H]3CCOc4cccc(C)c43)c2n1", "Potency": "inactive"},
      {"smiles": "C=C1C(=CC=C2CCCC3(C)[C@@H]([C@H](C)C=CC=CC(O)(CC)CC)CC[C@@H]23)C[C@@H](O)C[C@@H]1O", "note": "(stereo not given in full)", "Potency": "inactive"},
      {"smiles": "CC(O)C1C(=O)N2C(C(=O)O)=C(SC3CNC(C(=O)N(C)C)C3)C(C)C12", "note": "(stereo not given)", "Potency": "inactive"},
      {"smiles": "Cc1nc(Nc2n[nH]c3c2CN(C(=O)N[C@H](CN(C)C)c2ccccc2)C3(C)C)c2sccc2n1", "Potency": "13.2 µM (active)"},
      {"smiles": "O=C(CCCCCCC(=O)Nc1ccc([C@H]2O[C@@H](CSc3nc(-c4ccccc4)c(-c4ccccc4)o3)C[C@@H](c3ccc(CO)cc3)O2)cc1)NO", "Potency": "inactive"},
      {"smiles": "COc1ccc(CC2SC(=O)NC2=O)cc1C(=O)NCc1ccc(C(F)(F)F)cc1", "note": "(stereo not given)", "Potency": "inactive"},
      {"smiles": "CCN(CC)CCNC(=O)c1ccc2nc(-c3ccccc3)c(-c3ccc(CN4CCC(n5c(=O)[nH]c6ccccc65)CC4)cc3)nc2c1", "Potency": "3.32 µM (active)"},
      {"smiles": "Nc1nc(Nc2ccc(S(N)(=O)=O)cc2)nn1C(=O)c1c(F)cccc1F", "Potency": "18.7 µM (active)"},
      {"smiles": "CC(C)(C)c1cc(C(C)(C)C)c(NC(=O)c2c[nH]c3ccccc3c2=O)cc1O", "Potency": "inactive"},
      {"smiles": "Nc1ccn([C@@H]2CS[C@H](CO)O2)c(=O)n1", "Potency": "inactive"},
      {"smiles": "COC(=O)c1ccc2c(C(=Nc3ccc(N(C)C(=O)CN4CCN(C)CC4)cc3)c3ccccc3)c(O)[nH]c2c1", "Potency": "inactive"},
      {"smiles": "O=c1[nH]nc(Sc2ncc([N+](=O)[O-])s2)n1-c1ccc2c(c1)OCCO2", "Potency": "9.35 µM (active)"},
      {"smiles": "CCC[C@H](NC(=O)C(C#N)=Cc1cccc(Br)n1)c1ccccc1", "Potency": "14.8 µM (active)"},
      {"smiles": "C[C@]1(CO)CN(c2cc(C(=O)Nc3ccc4c(c3)-c3c(c(C(N)=O)nn3-c3ccc(F)cc3)CC4)c(Cl)cn2)C[C@@]1(C)CO", "Potency": "4.69 µM (active)"},
      {"smiles": "NCC(=O)Nc1ccc(-n2nc(C(F)(F)F)cc2-c2ccc3c(ccc4ccccc43)c2)cc1", "Potency": "0.0526 µM (active)"},
      {"smiles": "OCc1ccc(-c2ccc(-c3ccc(CO)s3)o2)s1", "Potency": "inactive"},
      {"smiles": "CN(c1ncccc1CNc1nc(Nc2ccc3c(c2)CC(=O)N3)ncc1C(F)(F)F)S(C)(=O)=O", "Potency": "11.8 µM (active)"},
      {"smiles": "CC=CC1=C(C(=O)O)N2C(=O)[C@H](NC(=O)[C@H](N)c3ccc(O)cc3)[C@@H]2SC1", "Potency": "inactive"},
      {"smiles": "COc1cc2c(cc1-c1c(C)noc1C)ncc1[nH]c(=O)n([C@H](C)c3ccccn3)c12", "Potency": "inactive"},
      {"smiles": "Cc1[nH]nc2ccc(-c3cncc(OC[C@@H](N)Cc4ccccc4)c3)cc12", "Potency": "8.33 µM (active)"},
      {"smiles": "CC(C)CC(=O)Nc1n[nH]c2c1CN(C(=O)C1CCN(C)CC1)C2(C)C", "Potency": "26.4 µM (active)"},
      {"smiles": "C=C1C(=CC=C2CCC[C@]3(C)[C@@H]([C@H](C)C=C[C@H](C)C(C)C)CC[C@@H]23)C[C@@H](O)C[C@@H]1O", "Potency": "inactive"},
      {"smiles": "Cc1cc(Nc2cc(N3CCN(C)CC3)nc(Sc3ccc(NC(=O)C4CC4)cc3)n2)n[nH]1", "Potency": "9.35 µM (active)"},
      {"smiles": "CC(=O)OCCN1C(=O)c2c(C)nc3ccc(S(=O)(=O)N4CCOCC4)cc3c2C1=O", "Potency": "inactive"},
      {"smiles": "O=C(NCCS(=O)(=O)c1ccc(C(F)(F)F)cn1)c1ccc(Cl)cc1", "Potency": "inactive"},
      {"smiles": "O=C(Nc1ncc(-c2cc(C(F)F)nn2-c2c(Cl)cccc2Cl)s1)C1CC1", "Potency": "1.05 µM (active)"},
      {"smiles": "C[C@@H](Oc1cc(-n2cnc3ccc(CN4CCN(C)CC4)cc32)sc1C(N)=O)c1ccccc1C(F)(F)F", "Potency": "0.059 µM (active)"}
    ]}
  ]
}
